From PubChem BioAssay (NCI) come the findings set out here.

Compounds without any hit were thinned out: in the full panel of roughly 83,000, 20% have a hit.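 Single-concentration screen, 48 h exposure, 96-well plates. Endpoint: percent growth. Below 10 = active.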 A number with no mark means an inactive call. The source made the active and inactive calls.

Some test systems named below: NCI-H226 lung; NCI-H322M lung; HOP-62 NSCLC; NCI-H460 lung; HOP-92 NSCLC; NCI-H522 lung; A549/ATCC NSCLC; 786-0 renal; COLO 205 colon; DU-145 prostate; K-562 leukemia; MALME-3M melanoma; MDA-MB-231 breast; RXF 393 renal; SF-268 CNS; SF-295 CNS; SF-539 CNS; UACC-257 melanoma; M14 melanoma.
What all share (assay): NCI-60 one-dose screen, 48 h (100 = growth as untreated, 0 = no growth, -100 = all killed)
Holding throughout (conditions): 10 µM unless noted

With `CCNc1nc(-c2ccc(Cl)c(OC)c2)c(-c2ccnc(NCCNS(=O)(=O)c3ccc(Cl)cc3)n2)s1`, the growth in the experiment on NCI-H226 lung is 20.8%; in the experiment on NCI-H322M lung it was 44.9%; in the experiment with HOP-62 NSCLC, 21.5%; with NCI-H460 lung it was 17.1%; with HOP-92 NSCLC, -2.89% (active); in the experiment on NCI-H522 lung it was -25.5% (active). The growth with A549/ATCC NSCLC was 27.6%; with 786-0 renal, 6.16% (active); with COLO 205 colon, 26.2%; in the experiment with DU-145 prostate, 44.3%; with K-562 leukemia, 18.3%; in the experiment on MALME-3M melanoma, 46.2%. Also, the growth in the experiment with MDA-MB-231 breast is 0.973% (active); in the experiment on RXF 393 renal, 18.9%; in the experiment on SF-268 CNS, 37%; in the experiment on SF-295 CNS it was 17.2%; in the experiment with SF-539 CNS, 38.3%; with UACC-257 melanoma it was 50.4%. In the experiment on M14 melanoma, the growth was 29.7%.

Regarding `Cc1cc2nc(C(Cl)Cl)nc(-c3ccccc3)n2n1`, the growth in the experiment on NCI-H226 lung was 90.7%; in the experiment on NCI-H322M lung, 10.9%; in the experiment with HOP-62 NSCLC, 31.9%; in the experiment with NCI-H460 lung, -50% (active); with HOP-92 NSCLC it was 72.9%; in the experiment on NCI-H522 lung, 72.4%. The growth with A549/ATCC NSCLC is 4.73% (active); with 786-0 renal, 92.4%; in the experiment with COLO 205 colon, 1.99% (active); in the experiment with DU-145 prostate it was -6.97% (active); in the experiment with K-562 leukemia it was 66.4%; in the experiment on MALME-3M melanoma, 113%. Besides, the growth was 62.7% in the experiment on MDA-MB-231 breast; 9.08% (active) in the experiment on RXF 393 renal; 77.8% in the experiment on SF-268 CNS; 55.7% with SF-295 CNS; 76.7% with SF-539 CNS; 93% in the experiment on UACC-257 melanoma. Moreover, in the experiment on M14 melanoma, the growth was 73.3%.

With `CO[C@]12C=C/C(=C(/C(=O)OCc3cccnc3)C(=O)CCCCCCCC[C@]3(OC)C=C/C(=C(/C(=O)OCc4cccnc4)C(=O)CCCCCCCC1)O3)O2`, the growth in the experiment with NCI-H322M lung was -85% (active); with HOP-62 NSCLC, -33.1% (active); with NCI-H460 lung it was -18.3% (active); in the experiment with HOP-92 NSCLC, -28.5% (active); with NCI-H522 lung, -39.6% (active); with A549/ATCC NSCLC, -19.6% (active). Further, the growth is -64.1% (active) in the experiment with 786-0 renal; -56.5% (active) in the experiment with COLO 205 colon; -95.3% (active) with DU-145 prostate; 0.254% (active) with K-562 leukemia; -38.4% (active) in the experiment on MALME-3M melanoma; -38.3% (active) in the experiment with MDA-MB-231 breast. Besides, the growth with RXF 393 renal was -75.4% (active); in the experiment on SF-268 CNS, -72.1% (active); with SF-295 CNS, -79.1% (active); in the experiment with SF-539 CNS it was -55.2% (active); with UACC-257 melanoma, -43.2% (active); in the experiment on M14 melanoma it was -47% (active).

In the case of `Cc1ccc(C2=Nc3c(N)nc(N)nc3NC(c3cccc(Nc4ccnc5cc(C(F)(F)F)ccc45)c3)C2)cc1` (stereo not given), the growth with NCI-H226 lung is 80.7%; in the experiment with NCI-H322M lung, 54.8%; in the experiment with HOP-62 NSCLC, 34.1%; in the experiment on NCI-H460 lung, 11.7%; with HOP-92 NSCLC it was 28.3%; in the experiment with NCI-H522 lung it was 11.9%. In addition, the growth was 30.1% with A549/ATCC NSCLC; 20.9% with 786-0 renal; 7.09% (active) with COLO 205 colon; 46.6% with DU-145 prostate; 8.46% (active) in the experiment on K-562 leukemia; 39.1% in the experiment on MALME-3M melanoma. In addition, the growth is 34.8% in the experiment with MDA-MB-231 breast; 23.6% in the experiment with RXF 393 renal; 29.7% with SF-268 CNS; 15.8% in the experiment on SF-295 CNS; 40.3% in the experiment with SF-539 CNS; 62.3% in the experiment with UACC-257 melanoma. Further, in the experiment with M14 melanoma, the growth was 11.1%.

Regarding `Cc1cc2c(C(C)C)c(O)c(O)c(/C=N/O)c2c(O)c1-c1c(C)cc2c(C(C)C)c(O)c(O)c(/C=N/O)c2c1O`, the growth was 33.2% in the experiment on NCI-H226 lung; 35.9% in the experiment with NCI-H322M lung; 11.8% in the experiment on HOP-62 NSCLC; 2.59% (active) in the experiment on NCI-H460 lung; 8.85% (active) in the experiment with HOP-92 NSCLC; -25.7% (active) in the experiment on NCI-H522 lung. The growth with A549/ATCC NSCLC is 4.66% (active); in the experiment on 786-0 renal it was 22.2%; with COLO 205 colon, 2.49% (active); in the experiment with DU-145 prostate it was -93.8% (active); with K-562 leukemia, -9.09% (active); in the experiment with MALME-3M melanoma, 51%. The growth in the experiment on MDA-MB-231 breast was 25.5%; in the experiment on RXF 393 renal, -1.98% (active); in the experiment on SF-268 CNS, 26.3%; in the experiment on SF-295 CNS, 16.7%; in the experiment with SF-539 CNS, -11.3% (active); with UACC-257 melanoma it was 11.6%. In addition, the growth in the experiment with M14 melanoma was 7.91% (active).

As for `COc1cccc(C2C(C#N)=C(N)Oc3c2ccc2ccccc32)c1` (stereo not given), the growth was 47.1% with NCI-H226 lung; 41.7% in the experiment with NCI-H322M lung; 39.6% in the experiment on HOP-62 NSCLC; 8.32% (active) with NCI-H460 lung; 46.5% in the experiment with HOP-92 NSCLC; 7.11% (active) in the experiment with NCI-H522 lung. Further, the growth in the experiment with A549/ATCC NSCLC was 26.2%; in the experiment on 786-0 renal, 20.6%; in the experiment with COLO 205 colon, -41.8% (active); in the experiment on DU-145 prostate, 16.9%; in the experiment with K-562 leukemia it was 6.44% (active); in the experiment with MALME-3M melanoma it was 54.4%. Further, the growth is 24.2% in the experiment with MDA-MB-231 breast; 40.7% in the experiment with RXF 393 renal; 30.9% in the experiment with SF-268 CNS; 23.5% with SF-295 CNS; -12% (active) in the experiment on SF-539 CNS; 82% in the experiment on UACC-257 melanoma. The growth with M14 melanoma was 9.7% (active).

Turning to `CCCC[N+]1(C)CCN=C1Cc1ccccc1` (stereo not given), the growth in the experiment on NCI-H226 lung was 97.6%; with NCI-H322M lung it was 99.9%; with HOP-62 NSCLC, 105%; in the experiment on NCI-H460 lung it was 110%; with HOP-92 NSCLC it was 90.9%; with NCI-H522 lung it was 88.5%. Besides, the growth in the experiment with A549/ATCC NSCLC was 87.8%; in the experiment with 786-0 renal it was 101%; in the experiment on COLO 205 colon it was 111%; in the experiment with DU-145 prostate, 106%; with K-562 leukemia, 84.6%; in the experiment with MALME-3M melanoma, 98.2%. Further, the growth in the experiment with MDA-MB-231 breast is 109%; in the experiment on RXF 393 renal it was 100%; with SF-268 CNS, 97.7%; with SF-295 CNS, 97.4%; in the experiment on SF-539 CNS, 96.2%; in the experiment on UACC-257 melanoma it was 93.7%. In addition, the growth in the experiment with M14 melanoma is 106%.

On to `Clc1nc(N2CCC[N+]3(CC2)CC[N+]2(CCCNCC2)CC3)nc(N2CCC[N+]3(CC2)CC[N+]2(CCCNCC2)CC3)n1` (stereo not given), for which the growth with NCI-H226 lung was 68.4%; with NCI-H322M lung, 99.7%; in the experiment with HOP-62 NSCLC it was 91.1%; with NCI-H460 lung, 76.8%; in the experiment with HOP-92 NSCLC, 131%; in the experiment on NCI-H522 lung, 94%. Besides, the growth is 86.1% in the experiment with A549/ATCC NSCLC; 72.8% in the experiment on 786-0 renal; 91% with DU-145 prostate; 104% in the experiment with K-562 leukemia; 3.84% (active) in the experiment on MALME-3M melanoma; 86.5% in the experiment with MDA-MB-231 breast. The growth is 100% in the experiment with RXF 393 renal; 76.8% in the experiment on SF-268 CNS; 104% with SF-295 CNS; 87.5% in the experiment with SF-539 CNS; 81.3% in the experiment with UACC-257 melanoma; 103% in the experiment with M14 melanoma.
